This note sets out measurements from PubChem BioAssay (NCATS).

“And” between values parts separate entries of the source, which are not always exact repeats. Identical values can stand only once. Inconclusive results are not listed. The source made the active and inactive calls. Unless noted, the call rests on the fitted dose curve; in most records, active means well fitted curve in the direction sought with a large enough effect; inconclusive means small, poorly fitted or top-dose-only effect, or another doubt; inactive means no such curve, though single readings can be large; an effect the other way counts as inactive or inconclusive.

Assay [1] in a line: Primary qHTS for inhibitors of nuclear receptor binding SET domain protein 2 (NSD2) in an RCH-ACV wild type WT cells (2C) (AID 1645877). Further: nearly all actives have a fitted effect of over 70% in size. Further: potency means the concentration at half of the fitted maximal effect.
A short description of assay [2]: Primary qHTS for inhibitors of nuclear receptor binding SET domain protein 2 (NSD2) in an isogenic RCH-ACV NSD2 p.E1099K mutant (9B) (AID 1645876; further: nearly all actives have a fitted effect of over 70% in size; further: potency means the concentration at half of the fitted maximal effect). (Quantitative high-throughput screening tests each substance at several concentrations.)
Assay [3] addresses Rap guanine nucleotide exchange factor 3 (Homo sapiens) (UniProt O95398). Kind of assay: Confirmatory qHTS for antagonist of cAMP-regulated guanine nucleotide exchange factor 3 (EPAC1) (AID 1645880). Further: nearly all actives have a fitted effect of over 55% in size. Further: potency means the concentration at half of the fitted maximal effect. In a few lines:
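Released BODIPY-GDP fluoresces less than Rap1-bound BODIPY-GDP; the signal is followed at 480/540 nm at 5-min intervals over 30 min, after 5 min at room temperature. Reactions contain 100 nM EPAC1, 250 nM RAP1B-BODIPY-GDP and 50 uM GDP; results are normalized to ATA and DMSO.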

In assay [4] the target is Rap guanine nucleotide exchange factor 4 (Homo sapiens) (UniProt Q8WZA2). As to the kind of experiment: Confirmatory qHTS for antagonist of cAMP-regulated guanine nucleotide exchange factor 4 (EPAC2) (AID 1645885). Further: potency means the concentration at half of the fitted maximal effect; nearly all actives have a fitted effect of over 25% in size.
Assay [5] in a line: NCATS anti-infectives library activity on HEK293 viability as a counter-qHTS vs the C. elegans viability qHTS (AID 1745854). Further: potency means the concentration at half of the fitted maximal effect. In a few lines: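 CellTiter-Glo luminescence, read on a CCD imager, scored viability of HEK293 cells after 24 hr compound exposure at 37C. Library tested in several concentrations, 1:5 steps, up to 41.7 uM; digitonin served as control.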
The target in assay [6] is Rap guanine nucleotide exchange factor 3 (Homo sapiens) (UniProt O95398). As to the kind of experiment: Confirmatory qHTS for agonist of cAMP-regulated guanine nucleotide exchange factor 3 (EPAC1) (AID 1645881).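 Further: EPAC1 catalysed release of BODIPY-GDP from Rap1B seen as fluorescence loss; 100% = effect of cAMP agonist control; nearly all actives have a fitted effect of over 75% in size.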
Assay [7] deals with Rap guanine nucleotide exchange factor 4 (Homo sapiens) (UniProt Q8WZA2). As to the kind of experiment: Confirmatory qHTS for agonist of cAMP-regulated guanine nucleotide exchange factor 4 (EPAC2) (AID 1645884).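 Further: nucleotide exchange releases bodipy-GDP from Rap1 and this lowers its fluorescence; on the % scale 0 is the no-effect control and ±100 the full control effect; nearly all actives have a fitted effect of over 65% in size.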
Assay [8] concerns the target Catechol O-methyltransferase (Homo sapiens) (UniProt P21964). As to the kind of experiment: Confirmatory Screen for Target Class Profiling of Small Molecule Inhibitors of Methyltransferases (AID 1745852; calls by dose curve; on activity change, negative = inhibition: on the % scale 0 is the no-effect control and ±100 the full control effect). Conditions: MTase-Glo luminescence, SAH detection, recombinant enzyme; measured here: COMT max response; stronger effect = lower value.
Assay [9] addresses Guanidinoacetate N-methyltransferase (Homo sapiens) (UniProt Q14353). Described as above. Conditions: MTase-Glo luminescence, SAH detection, recombinant enzyme; at 57.3 µM (top of the series).
In assay [10] the target is Nicotinamide N-methyltransferase (Homo sapiens) (UniProt P40261). Described as above. Conditions: MTase-Glo luminescence, SAH detection, recombinant enzyme; measured here: NNMT max response; stronger effect = lower value.
Assay [11] deals with Phenylethanolamine N-methyltransferase (Homo sapiens) (UniProt P11086). The assay is described as above. Conditions: MTase-Glo luminescence, SAH detection, recombinant enzyme; measured here: PNMT max response; stronger effect = lower value.
Sequence of Phenylethanolamine N-methyltransferase (Homo sapiens) (P11086 whole entry, looked up): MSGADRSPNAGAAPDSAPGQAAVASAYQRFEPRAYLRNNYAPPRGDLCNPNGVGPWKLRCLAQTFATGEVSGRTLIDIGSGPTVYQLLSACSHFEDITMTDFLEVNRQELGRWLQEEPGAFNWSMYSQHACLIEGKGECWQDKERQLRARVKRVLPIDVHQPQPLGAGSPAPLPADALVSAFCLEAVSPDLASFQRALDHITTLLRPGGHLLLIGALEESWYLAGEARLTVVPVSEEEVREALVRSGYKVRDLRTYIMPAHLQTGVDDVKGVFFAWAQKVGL

Sequence of Rap guanine nucleotide exchange factor 3 (Homo sapiens) (O95398 whole entry, looked up): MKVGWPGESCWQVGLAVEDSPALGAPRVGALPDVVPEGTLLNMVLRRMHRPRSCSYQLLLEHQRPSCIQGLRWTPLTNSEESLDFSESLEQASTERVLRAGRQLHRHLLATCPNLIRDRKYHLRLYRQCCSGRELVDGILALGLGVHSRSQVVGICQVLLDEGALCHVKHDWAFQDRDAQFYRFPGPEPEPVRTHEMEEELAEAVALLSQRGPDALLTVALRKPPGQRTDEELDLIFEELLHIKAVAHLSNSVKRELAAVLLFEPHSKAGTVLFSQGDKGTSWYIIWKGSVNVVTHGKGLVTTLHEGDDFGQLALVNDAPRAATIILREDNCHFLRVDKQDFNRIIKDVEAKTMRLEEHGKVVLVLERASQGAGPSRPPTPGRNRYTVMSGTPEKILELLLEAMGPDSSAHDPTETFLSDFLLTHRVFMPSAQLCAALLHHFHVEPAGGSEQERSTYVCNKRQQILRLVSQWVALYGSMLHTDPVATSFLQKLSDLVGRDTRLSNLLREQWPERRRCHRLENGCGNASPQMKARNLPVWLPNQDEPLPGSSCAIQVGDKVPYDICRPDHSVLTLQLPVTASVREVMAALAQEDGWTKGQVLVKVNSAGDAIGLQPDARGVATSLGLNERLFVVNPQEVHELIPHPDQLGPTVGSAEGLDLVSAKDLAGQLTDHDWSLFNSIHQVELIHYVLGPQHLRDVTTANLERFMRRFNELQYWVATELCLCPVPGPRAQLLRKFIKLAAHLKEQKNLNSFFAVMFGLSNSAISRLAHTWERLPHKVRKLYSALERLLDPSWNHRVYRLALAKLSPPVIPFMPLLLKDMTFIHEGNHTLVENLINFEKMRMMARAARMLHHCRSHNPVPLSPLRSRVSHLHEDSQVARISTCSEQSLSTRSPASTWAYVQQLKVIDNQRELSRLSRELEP
Sequence of Rap guanine nucleotide exchange factor 4 (Homo sapiens) (Q8WZA2 whole entry, looked up): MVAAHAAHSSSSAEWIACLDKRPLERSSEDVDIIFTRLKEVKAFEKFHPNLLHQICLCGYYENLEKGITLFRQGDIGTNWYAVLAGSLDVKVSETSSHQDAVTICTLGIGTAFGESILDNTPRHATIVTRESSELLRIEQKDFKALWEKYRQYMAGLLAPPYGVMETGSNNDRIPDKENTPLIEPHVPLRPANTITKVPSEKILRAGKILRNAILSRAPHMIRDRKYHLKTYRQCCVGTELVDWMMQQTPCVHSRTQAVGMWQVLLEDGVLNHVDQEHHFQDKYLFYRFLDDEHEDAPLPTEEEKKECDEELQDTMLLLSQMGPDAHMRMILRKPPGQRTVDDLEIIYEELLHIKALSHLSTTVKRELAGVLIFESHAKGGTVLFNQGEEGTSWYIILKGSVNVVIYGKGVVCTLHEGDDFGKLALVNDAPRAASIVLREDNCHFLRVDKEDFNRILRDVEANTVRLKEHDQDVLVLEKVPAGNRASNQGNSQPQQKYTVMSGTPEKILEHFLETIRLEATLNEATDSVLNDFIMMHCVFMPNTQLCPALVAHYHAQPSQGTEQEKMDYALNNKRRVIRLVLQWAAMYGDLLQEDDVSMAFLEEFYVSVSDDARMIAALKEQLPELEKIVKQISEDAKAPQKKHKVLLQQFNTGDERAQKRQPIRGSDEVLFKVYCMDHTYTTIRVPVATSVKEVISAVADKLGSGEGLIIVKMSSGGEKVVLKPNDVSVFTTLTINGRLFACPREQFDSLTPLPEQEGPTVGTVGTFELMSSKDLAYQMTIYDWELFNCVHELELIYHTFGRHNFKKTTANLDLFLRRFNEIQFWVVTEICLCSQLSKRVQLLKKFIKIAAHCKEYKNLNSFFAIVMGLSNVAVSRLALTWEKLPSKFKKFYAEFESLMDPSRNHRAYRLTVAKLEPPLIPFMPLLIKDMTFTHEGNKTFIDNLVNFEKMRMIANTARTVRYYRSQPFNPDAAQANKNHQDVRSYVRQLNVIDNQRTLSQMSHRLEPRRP
Sequence of Nicotinamide N-methyltransferase (Homo sapiens) (P40261 whole entry, looked up): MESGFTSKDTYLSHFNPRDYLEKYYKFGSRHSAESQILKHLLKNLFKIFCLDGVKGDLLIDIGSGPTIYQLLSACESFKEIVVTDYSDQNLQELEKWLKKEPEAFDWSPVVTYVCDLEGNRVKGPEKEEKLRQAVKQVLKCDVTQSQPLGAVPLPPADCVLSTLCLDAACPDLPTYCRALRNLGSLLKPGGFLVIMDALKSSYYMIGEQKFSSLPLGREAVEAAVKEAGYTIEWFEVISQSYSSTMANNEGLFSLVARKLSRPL
Sequence of Catechol O-methyltransferase (Homo sapiens) (P21964 whole entry, looked up): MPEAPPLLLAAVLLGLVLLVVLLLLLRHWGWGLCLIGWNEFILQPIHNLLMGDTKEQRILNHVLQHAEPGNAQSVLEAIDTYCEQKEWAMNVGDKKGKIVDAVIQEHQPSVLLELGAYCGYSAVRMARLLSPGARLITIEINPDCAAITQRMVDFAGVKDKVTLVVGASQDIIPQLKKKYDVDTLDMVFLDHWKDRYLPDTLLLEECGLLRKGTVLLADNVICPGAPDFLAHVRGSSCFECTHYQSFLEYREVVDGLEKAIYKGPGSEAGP

Turning to `CCCCCOc1ccc(C2SC(=O)NC2=O)cc1OCC` (centres undefined), the Potency entry in assay [1] is “inactive”. For `O=C(Nc1ccc(S(=O)(=O)N2CCOCC2)cc1)c1cc(Cl)ccc1NS(=O)(=O)c1ccc(Cl)s1`, the Potency entry in [2] and in assay [1] was “inactive” in each case. Moreover, the Potency in [3] is 35200 nM (active); in assay [4] it was 24800 nM (active). For `C[C@]12CCC(=O)C=C1CC[C@@H]1[C@@H]2[C@@H](O)C[C@@]2(C)[C@H]1CC[C@]2(O)C(=O)COC(=O)CCC(=O)O`, the Potency in [1] was 1880 nM (active).

As to `CC1(C)O[C@@H]2C[C@H]3[C@@H]4CCC5=CC(=O)C=C[C@]5(C)[C@@]4(F)[C@@H](O)C[C@]3(C)[C@]2(C(=O)CO)O1`, the Potency in assay [1] was 59.6 nM (active) and 13.2 nM (active). On the same count and under the same terms, the value for `CN1CCCN(C(c2ccccc2)c2ccc(Cl)cc2)CC1` (centres undefined) was 16800 nM (active); that for `CC1(C)O[C@@H]2C[C@H]3[C@@H]4C[C@H](F)C5=CC(=O)C=C[C@]5(C)[C@@]4(F)[C@@H](O)C[C@]3(C)[C@]2(C(=O)CO)O1` was 0.8 nM (active) and 5.9 nM (active); that for `CCCCC(=O)OCC(=O)[C@H]1[C@H](C)C[C@H]2[C@@H]3C[C@H](F)C4=CC(=O)C=C[C@]4(C)[C@@]3(F)[C@@H](O)C[C@@]21C` was 3.3 nM (active). With `CCCCCC(=O)O[C@]1(C(C)=O)CC[C@H]2[C@@H]3CCC4=CC(=O)CC[C@]4(C)[C@H]3CC[C@@]21C`, the Potency in assay [1] was 10600 nM (active).

Consider `CCCCCCCCCCCCCCCC[n+]1ccccc1`, for which the Potency in [2] was 376 nM (active); in assay [1], 335 nM (active); in assay [5], 11200 nM (active). In the case of `CCCC(=O)O[C@]1(C(=O)CCl)[C@@H](C)C[C@H]2[C@@H]3CCC4=CC(=O)C=C[C@]4(C)[C@@]3(F)C(=O)C[C@@]21C`, in assay [1], the Potency was 0.7 nM (active). Still for that read-out and setting: the value for `CC(C)=CCC/C(C)=C/CC/C(C)=C/C(=O)OCC(=O)[C@@]1(O)CC[C@H]2[C@@H]3CCC4=CC(=O)C=C[C@]4(C)[C@H]3[C@@H](O)C[C@@]21C` was 4730 nM (active). For `Nc1nc(=O)n([C@@H]2O[C@H](CO)[C@@H](O)[C@@H]2F)cc1I`, the Potency in [2] is 1680 nM (active). In addition, in assay [5], the Potency result was “inactive”. For the molecule `CCC(=O)O[C@]1(C(=O)COC)[C@@H](C)C[C@H]2[C@@H]3CCC4=CC(=O)C=C[C@]4(C)C3(F)[C@@H](O)C[C@@]21C` (some centres undefined), the Potency in [1] is 3.3 nM (active).

With `CC(=O)OCC(=O)[C@@]1(O)[C@H](OC(C)=O)C[C@H]2[C@@H]3CCC4=CC(=O)C=C[C@]4(C)[C@@]3(F)[C@@H](O)C[C@@]21C`, the Potency in assay [1] is 59.6 nM (active). The same measure, in the same setting: the same measure for `Oc1ccc(CCNCCCCCCNCCc2ccccc2)cc1O`: 16800 nM (active). In the case of `COc1c(C)c2c(c(O)c1C/C=C(\C)CCC(=O)OCCN1CCOCC1)C(=O)OC2`, the Potency in assay [2] is 473 nM (active) and 525 nM (active); in assay [1], 376 nM (active). Besides, in assay [5], the Potency result was “inactive”. Consider `Cc1cc(CCCOc2c(C)cc(-c3noc(C(F)(F)F)n3)cc2C)on1`, for which the Potency entry in [5] was “inactive”. Turning to `CC(C)(c1ccc(O)cc1)c1ccc(O)cc1`, the Potency entry in [3], in assay [6] and in assay [7] was “inactive” in each case. In assay [4], the Potency is 80400 nM (active).

As to `CCOC(=O)Cn1cccc1-c1nc(-c2ccc(OC)cc2)c(-c2ccc(OC)cc2)s1`, in assay [1], the Potency result is “inactive”. Besides, the values for the activity in assay [8], in assay [10] and in [11] were -5.88%, -5.59% and -4.51%, respectively. The activity change, negative = inhibition in assay [9] was -8.59%.
